Here are results for seven compounds from PubChem BioAssay (NCI).

About 83,000 compounds went through this panel and 20% of them were active in at least one assay; those are over-represented in the sample as a whole.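 The endpoint reported here, percent growth, reads 100 for growth as untreated, 0 for no net growth and -100 for all cells dead.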 A number with no mark means an inactive call. The source made the active and inactive calls. The calls were made as follows: active = growth percent below 10; inactive = the rest.

Some test systems named below: NCI-H23 lung; NCI-H226 lung; NCI-H322M lung; HOP-62 NSCLC; NCI-H460 lung; HOP-92 NSCLC; NCI-H522 lung; A549/ATCC NSCLC; 786-0 renal; COLO 205 colon; DU-145 prostate; K-562 leukemia; MALME-3M melanoma; MDA-MB-231 breast; RXF 393 renal; SF-268 CNS; SF-295 CNS; SF-539 CNS; UACC-257 melanoma; M14 melanoma.
Common to all, as to assay: NCI-60 one-dose screen, 48 h (100 = growth as untreated, 0 = no growth, -100 = all killed)
Settings in all cases: 10 µM

`CC(C)C[C@H](NC(=O)Cn1ccc2ccccc2c1=O)B(O)O`: the growth with NCI-H23 lung is 74.5%; in the experiment on NCI-H226 lung, 11.5%; in the experiment on NCI-H322M lung, 102%; in the experiment with HOP-62 NSCLC, 98.4%; in the experiment with NCI-H460 lung, 106%; in the experiment on HOP-92 NSCLC, 99%. Further, the growth in the experiment with NCI-H522 lung was 28.6%; with A549/ATCC NSCLC, 84.9%; with 786-0 renal, 70.3%; in the experiment on COLO 205 colon, 62.2%; in the experiment on DU-145 prostate, 73.5%; in the experiment with K-562 leukemia, 64%. Moreover, the growth in the experiment with MALME-3M melanoma was 39.6%; with MDA-MB-231 breast, 88%; in the experiment with RXF 393 renal it was 10.3%; with SF-268 CNS, 79.6%; in the experiment on SF-295 CNS, 69.5%; with SF-539 CNS it was 15.9%. In addition, the values for the growth in the experiment with UACC-257 melanoma and with M14 melanoma were 42.1% and 56%, respectively.
Consider `CN(C)CCCN(Cc1ccccc1O)C(=S)Nc1ccc(Cl)cc1`, for which the growth in the experiment with NCI-H23 lung is 108%; in the experiment on NCI-H226 lung it was 94.5%; with NCI-H322M lung it was 98.1%; in the experiment on HOP-62 NSCLC, 108%; in the experiment on NCI-H460 lung, 102%; in the experiment with HOP-92 NSCLC, 86.8%. The growth with NCI-H522 lung is 96%; in the experiment on A549/ATCC NSCLC it was 98.1%; in the experiment with 786-0 renal, 107%; with COLO 205 colon it was 113%; in the experiment with DU-145 prostate, 121%; in the experiment on K-562 leukemia, 97.5%. The growth with MALME-3M melanoma was 101%; with MDA-MB-231 breast it was 97%; with RXF 393 renal, 93.4%; in the experiment on SF-268 CNS it was 102%; in the experiment with SF-295 CNS, 94.7%; in the experiment with SF-539 CNS, 104%. The growth in the experiment with UACC-257 melanoma is 101%; in the experiment with M14 melanoma, 108%.
For `CC(=O)OC1Oc2ccccc2-c2oc(=O)c(-c3ccc(F)cc3)cc21` (centres undefined), the growth in the experiment on NCI-H23 lung was 92.5%; in the experiment on NCI-H226 lung it was 91.9%; in the experiment with NCI-H322M lung it was 107%; with HOP-62 NSCLC, 101%; in the experiment on NCI-H460 lung, 94.4%; in the experiment with HOP-92 NSCLC, 112%. Moreover, the growth in the experiment with NCI-H522 lung was 42.5%; in the experiment on A549/ATCC NSCLC, 57.8%; with 786-0 renal it was 95.4%; in the experiment on COLO 205 colon it was 108%; in the experiment with DU-145 prostate it was 92.4%; with K-562 leukemia it was 87.7%. Also, the growth in the experiment on MALME-3M melanoma is 99.5%; in the experiment with MDA-MB-231 breast, 73.1%; in the experiment with SF-268 CNS, 81.4%; in the experiment with SF-295 CNS, 89.1%; in the experiment on SF-539 CNS, 86.4%; with UACC-257 melanoma it was 58.6%. Further, the growth in the experiment with M14 melanoma is 100%.
In the case of `CCCCCCCCCCCCCC[n+]1ccc(C)cc1`, the growth in the experiment on NCI-H23 lung is -19% (active); in the experiment with NCI-H226 lung, 31.7%; in the experiment on NCI-H322M lung, 5.57% (active); in the experiment with HOP-62 NSCLC it was -39.2% (active); in the experiment on NCI-H460 lung, -74.1% (active); in the experiment with HOP-92 NSCLC, -49.7% (active). For the same compound, the growth with NCI-H522 lung is -11.8% (active); with A549/ATCC NSCLC it was -30.5% (active); in the experiment with 786-0 renal it was -3.94% (active); with COLO 205 colon, -89.9% (active); with DU-145 prostate it was 5.11% (active); in the experiment on K-562 leukemia it was 9.19% (active). Besides, the growth was -40.2% (active) with MDA-MB-231 breast; -19.6% (active) in the experiment on RXF 393 renal; -32.4% (active) in the experiment with SF-268 CNS; -67.1% (active) in the experiment on SF-295 CNS; -33.5% (active) in the experiment with SF-539 CNS; -21.6% (active) in the experiment on UACC-257 melanoma. In the experiment with M14 melanoma, the growth was -72.7% (active).
Take `CC(=O)Nc1ccc2c(c1)C(N1CC3CCC(CC3)C1)c1ccccc1-2` (centres undefined): the growth was 90.7% in the experiment with NCI-H23 lung; 85% in the experiment with NCI-H226 lung; 115% in the experiment with NCI-H322M lung; 96.5% with HOP-62 NSCLC; 64.3% in the experiment with NCI-H460 lung; 64.2% in the experiment on HOP-92 NSCLC. The growth was 108% in the experiment on NCI-H522 lung; 85.9% in the experiment with A549/ATCC NSCLC; 92.5% in the experiment with 786-0 renal; 68.6% with COLO 205 colon; 109% in the experiment with DU-145 prostate; 58.9% in the experiment on K-562 leukemia. Moreover, the growth was 91.6% with MDA-MB-231 breast; 81.9% with RXF 393 renal; 92.7% in the experiment with SF-268 CNS; 101% in the experiment on SF-295 CNS; 97.2% in the experiment on SF-539 CNS; 84.1% in the experiment with UACC-257 melanoma. Moreover, in the experiment on M14 melanoma, the growth is 102%.
On to `COc1c(C)c(C)c(OC)c2c1[nH]c(=O)c1c3cccnc3cn21`, for which the growth with NCI-H23 lung was 103%; with NCI-H226 lung, 99%; in the experiment on NCI-H322M lung, 153%; with HOP-62 NSCLC, 92.6%; with NCI-H460 lung, 104%; with HOP-92 NSCLC, 102%. Also, the growth in the experiment with NCI-H522 lung was 98.4%; in the experiment with A549/ATCC NSCLC, 114%; in the experiment on 786-0 renal, 114%; with COLO 205 colon, 118%; in the experiment on DU-145 prostate, 111%; in the experiment with K-562 leukemia it was 102%. Further, the growth is 86.1% in the experiment with MDA-MB-231 breast; 116% in the experiment with RXF 393 renal; 112% in the experiment with SF-268 CNS; 119% in the experiment on SF-295 CNS; 103% in the experiment on SF-539 CNS; 126% in the experiment with UACC-257 melanoma.
As for `CCOC(=O)c1sc(NC(=O)c2cc(OC)c(OC)c(OC)c2)nc1C`, the growth was 93.3% with NCI-H23 lung; 88.8% with NCI-H226 lung; 161% with NCI-H322M lung; 116% in the experiment on HOP-62 NSCLC; 108% in the experiment on NCI-H460 lung; 46.9% with HOP-92 NSCLC. For the same compound, the growth is 67.4% in the experiment with NCI-H522 lung; 101% in the experiment with A549/ATCC NSCLC; 114% in the experiment on 786-0 renal; 122% in the experiment on COLO 205 colon; 110% in the experiment on DU-145 prostate; 51.2% with K-562 leukemia. Besides, the growth is 96.3% in the experiment on MDA-MB-231 breast; 119% in the experiment on RXF 393 renal; 97.3% with SF-268 CNS; 110% in the experiment with SF-295 CNS; 103% in the experiment on SF-539 CNS; 108% in the experiment with UACC-257 melanoma. Further, the growth in the experiment with M14 melanoma was 118%.
